About 79,000 compounds went through this panel and 15% of them were active in at least one assay; those are over-represented in the sample as a whole. Rule as the data show it: active = growth inhibition above about 70%; inactive = the rest.
Assays:
[1] = NCI Yeast Anticancer Drug Screen. Data for the rad50 strain (AID 155);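 also: 0% = growth of vehicle-only cultures of the same strain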; settings: S. cerevisiae rad50 strain growth inhibition; at 50.0 µM; stronger effect = higher value
Outline: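 Genetically altered yeast (DNA repair pathway); compound treatment; growth inhibition vs vehicle ctrl.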

[2] = NCI Yeast Anticancer Drug Screen. Data for the mec2-1 strain (AID 157); settings: S. cerevisiae mec2-1 strain, at 50.0 µM, stronger effect = higher value
Outline: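 Mutant yeast (mec2-1) grown with compound; growth inhibition relative to vehicle control reported.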

[3] = NCI Yeast Anticancer Drug Screen. Data for the sgs1 mgt1 strain (AID 161);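 also: 0% = growth of cultures given vehicle only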; settings: S. cerevisiae sgs1 mgt1 strain, at 50.0 µM, stronger effect = higher value
Outline: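 Percent growth inhibition was derived by comparing compound-exposed mutant yeast with vehicle-exposed cultures. The strain carries alterations in DNA damage repair.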

[4] = NCI Yeast Anticancer Drug Screen. Data for the cln2 rad14 strain (AID 165);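 also: 0% = growth equal to vehicle treated cultures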; settings: S. cerevisiae cln2 rad14 strain, at 50.0 µM, stronger effect = higher value
Outline: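 Readout is yeast growth inhibition versus vehicle-treated controls, using a strain with cln2 and rad14 alterations exposed to compound.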

[5] = NCI Yeast Anticancer Drug Screen. Data for the bub3 strain (AID 167); settings: S. cerevisiae bub3 mutant strain, at 50.0 µM, stronger effect = higher value
Outline: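 Yeast carrying a defined mutation is treated with each compound, and growth is compared with that of vehicle-exposed cells to give inhibition.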

[6] = NCI Yeast Anticancer Drug Screen. Data for the mlh1 rad18 strain (AID 175); settings: S. cerevisiae mlh1 rad18 strain growth inhibition; at 50.0 µM; stronger effect = higher value
Outline: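 Genetically defined yeast (DNA repair-deficient) exposed to compounds; growth inhibition determined relative to vehicle.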

Measured: growth inhibition

Clc1ccccc1C(N1CCCCC1)C(Cl)(Cl)Cl (stereo unspecified)
inactive: [1] 26.6% | [2] 14.6% | [3] 12.8% | [4] 18% | [5] 3.85% | [6] 21.3%

CCC/C=C1\CCC(CN(C)C)C1=O (stereo unspecified)
inactive: [1] -9.8% | [2] 7.85% | [3] 18.6% | [4] -1.4% | [5] -11.9% | [6] 15.1%

OC1CC2C3CCC(C3)C2C1O (stereo unspecified)
inactive: [1] -11.8% | [2] -6.35% | [3] -10.4% | [4] -7.45% | [5] 9.55% | [6] -2.95%

Oc1ccc(-c2ccc(Br)cc2)cc1
inactive: [1] -25.1% | [2] -6% | [3] -14.4% | [4] -2% | [5] -31.8% | [6] -14.8%

OCc1ccc(F)cc1CO
inactive: [1] -12.4% | [2] -2.35% | [3] -2.85% | [4] -17.1% | [5] -11.2% | [6] 11.9%

CC1OC(OC2C(OC(=O)[C@]34CCC(C)(C)C[C@H]3C3=CC[C@@H]5[C@@]6(C)CC[C@H](OC7OC(C(=O)O)C(O)C(OC8OCC(O)C(O)C8O)C7O)C(C)(C)[C@@H]6CC[C@@]5(C)[C@]3(C)CC4)OCC(O)C2O)C(O)C(OC2OCC(O)C(O)C2O)C1OC1OCC(O)C(OC2OCC(O)C(O)C2O)C1O (stereo partly specified)
inactive: [1] 17.1% | [2] 21.2% | [3] 19.6% | [4] 31.2% | [5] 38.4% | [6] 29.8%

O=C(Nc1ccccc1)c1ccc2ccccc2n1
inactive: [1] -12.7% | [2] -31% | [3] -22.1% | [4] -10.1% | [5] 10.6% | [6] 6.75%

CCOC(=O)C1=CC(C)(C(=O)OCC)Nc2c(nc(N)[nH]c2=O)N1 (stereo unspecified)
inactive: [1] -42.5% | [2] -12.9% | [3] -8.35% | [4] 4.35% | [5] -35.3% | [6] -19.9%

COc1cccc(C)c1C(O)CC1CCCN1 (stereo unspecified)
inactive: [1] 21.6% | [2] 3.75% | [3] 7.2% | [4] 29.8% | [5] 11.7% | [6] 6.05%

O=C(NCCCl)NCc1cccc2c1CCCC2
inactive: [1] -12.5% | [2] 9.75% | [3] -3.85% | [4] -26.4% | [5] -3.1% | [6] -24.2%

CCCCCCCCCCCCOC(=O)CSC#N
inactive: [1] -5.65% | [2] -38% | [3] -31.9% | [4] -67.5% | [5] -39.6% | [6] -14.1%

Cn1nc(-c2ccccc2)c(C(=O)/C=C/c2ccccc2)c(N2CCCC2)c1=O
inactive: [1] -22.1% | [2] -11.2% | [3] 3.2% | [4] -4.15% | [5] -21.1% | [6] -19.2%

COc1ccccc1N=NNc1ccc(S(=O)(=O)NC(C)=O)cc1
inactive: [1] 14.9% | [2] -28.5% | [3] -1.1% | [4] -0.6% | [5] -15% | [6] 0.55%

CCCCCCCCCCCCCCCCOc1ccc(N)cc1
inactive: [1] 11.7% | [2] 6.05% | [3] -16.3% | [4] -41.2% | [5] 19% | [6] 1.1%

CC(C)c1ccc(O)c(C(C)(C)C)c1
inactive: [1] -25.5% | [2] -29.8% | [3] -14.3% | [4] -13.9% | [5] -32.5% | [6] -14.6%

O=CNNC(=O)CN1C(=O)c2ccccc2C1=O
inactive: [1] 3.3% | [2] -0.45% | [3] 3.4% | [4] 17.8% | [5] -3.35% | [6] -6.65%

CC(=O)O[C@H]1C[C@H]2CC[C@@]1(C)C2(C)C
inactive: [1] 0.85% | [2] -4.45% | [3] -5.55% | [4] -24.8% | [5] -1.1% | [6] 7.95%

COc1ccc(N2C(=O)C3c4[nH]c5ccc(OC)cc5c4C4CCC(C(C)(C)C)CC4C3C2=O)cc1 (stereo unspecified)
inactive: [1] 22.1% | [2] 12.6% | [3] -5.45% | [4] -24% | [5] 16.1% | [6] 20.5%

COC(=O)c1ncn(Cc2ccccc2)c1O (tested in a mixture with another compound)
inactive: [1] 8.7% | [2] -2.2% | [3] 8.55% | [4] 16.3% | [5] 8.15% | [6] 36%

Cc1ccc([N+](=O)[O-])c(N)c1
inactive: [1] 40.5% | [2] 27.4% | [3] 26.1% | [4] 18.9% | [5] 4.65% | [6] 26.4%

CCCCCCCCCCCCCCCCCC#N
inactive: [1] 36.7% | [2] 20.6% | [3] -2.9% | [4] -52.1% | [5] 5.5% | [6] 39.9%

CCCC(=O)C1=C(O)C(CC2=C(O)C(C)(C)C(=O)C(C(=O)CCC)=C2O)=C(O)C(C)(C)C1=O
inactive: [1] 26.3% | [2] -12.4% | [3] -2.5% | [4] 1% | [5] -0.15% | [6] 1.3%

CCOC(=O)c1cnc(=S)[nH]c1N
inactive: [1] 40.5% | [2] -8.35% | [3] -19.2% | [4] 7.9% | [5] -3.15% | [6] -43.5%

CC(C)[Si]1(C(C)C)OCC2OC(n3c(C(=O)c4ccccc4)cc(=O)[nH]c3=O)CC2O[Si](C(C)C)(C(C)C)O1 (stereo unspecified)
inactive: [1] -2.2% | [2] 5.7% | [3] 17.5% | [4] 24.4% | [5] 17.9% | [6] 6.35%

CC(C)N(C(=O)c1cccc([N+](=O)[O-])c1)C(C)C
inactive: [1] 14.6% | [2] 11.2% | [3] 7.5% | [4] -30.9% | [5] -4.1% | [6] 15.8%

CN(C)c1ccc(/C=C2\Cc3ccccc3C2=O)cc1Br
inactive: [1] 19.6% | [2] -8% | [3] 1.45% | [4] 0.95% | [5] -8.55% | [6] 12.4%

CSc1ccc(NC(=O)Nc2cc(Cl)c(Cl)cc2C)cc1
inactive: [1] 4.7% | [2] 60.5% | [3] 46.8% | [4] -1.95% | [5] 35% | [6] 25.2%

CCCCCCCC/C=C/CCCCCCCCCCCC(=O)O
inactive: [1] -7.6% | [2] -39.2% | [3] -1.45% | [4] -46.5% | [5] -8.9% | [6] 2.35%

COc1ccc2c(c1)CN(C)c1ccc(OC)cc1CN2C
inactive: [1] 10.7% | [2] -18.6% | [3] 12.2% | [4] 12.4% | [5] 12.5% | [6] 24.6%

O=C(/C=C/c1ccc(OCCCOc2ccc(/C=C/C(=O)c3ccccc3)cc2)cc1)c1ccccc1
inactive: [1] 14.3% | [2] -18.1% | [3] -4.25% | [4] -57% | [5] -37.9% | [6] -10.5%

CCN(CC)C(=O)C1C(C=C(C)C)C1(C)C (stereo unspecified)
inactive: [1] 6.95% | [2] 20.4% | [3] 12.2% | [4] 5.3% | [5] -10.1% | [6] 7.55%

Oc1ccccc1-c1cc(-c2ccccc2)nc(NCCCCNc2nc(-c3ccccc3)cc(-c3ccccc3O)n2)n1
inactive: [1] -5.05% | [2] -3.95% | [3] -14.7% | [4] -21.8% | [5] -1.75% | [6] -2.65%

ClC(Cl)C1OCCCO1
inactive: [1] -32.4% | [2] -17.4% | [3] -23.2% | [4] -41.1% | [5] 12.2% | [6] -8.25%

O=C1CC(=O)N(CCc2ccccc2)S(=O)(=O)N1CCc1ccccc1
inactive: [1] -8.9% | [2] -21.4% | [3] -14.2% | [4] 30.4% | [5] -15.2% | [6] -32.8%

CCc1ccccc1N1C(=O)C(=O)C(c2nc3ccccc3s2)C(=O)C1=O
inactive: [1] 12.7% | [2] 5.05% | [3] 17.2% | [4] 15.5% | [5] 2.3% | [6] 10.3%

NC(=O)NOCC(N)C(=O)O (stereo unspecified)
inactive: [1] -7.2% | [2] 1.8% | [3] 1.15% | [4] -41.3% | [5] 5.35% | [6] -2.9%

Source: PubChem BioAssay (NCI)
